Source: PubChem BioAssay (Tox21)
Records with an inconclusive call do not appear. A number with no mark means an inactive call. Active and inactive are the calls of the source. Calls follow the shape of the dose curve; as a rule, active = well fitted cell-killing curve with a large enough effect in the repeat runs; inconclusive = weak or mixed curves; inactive = flat fitted curve, though single readings scatter.

Experiment: qHTS RealTime-Glo MT Cell Viability Assay in HepG2 cells - 8 hour (AID 1224873); also: nearly all actives have a fitted effect of over 55% in size
Settings: RealTime-Glo luminescence; series mostly up to 76.8 µM; viability change, negative = cytotoxic: at the top concentration
Excerpt: National Center for Advancing Translational Sciences [NCATS]
NIH Chemical Genomics Center [NCGC]
U.S. Environmental Protection Agency [EPA]
National Institutes of Environmental Health Sciences [NIEHS]
National Toxicology Program [NTP]
U.S. Food and Drug Administration [FDA]
Measure of cell viability is critical in the cell-base assay. Analysis of cell viability is necessary for the characterization of cell responses to cytotoxic drugs and environmental stress. A RealTime-Glo MT Cell Viability Assay to monitor cell viability in real time of continues cell culture during 40 hours of compound treatment was used to screen Tox21 10K library compounds in HepG2 cells. The RealTime-Glo MT Cell Viability Assay is a nonlytic, homogeneous, bioluminescent method to measure cell viability in real time using a simple, plate-based method. The assay involves adding NanoLuc luciferase and a cell-permeant prosubstrate to cells in culture. Viable cells reduce the proprietary prosubstrate to generate a substrate for NanoLuc luciferase. This substrate diffuses from cells into the surrounding culture medium, where it is rapidly used by the NanoLuc Enzyme to produce a luminescent signal. The signal correlates with the number of viable cells, making the assay well suited for cytotoxicity studies.
Tox21 Assay Protocol Summary:
The mixture of HepG2 cell suspension and reagents were dispensed at 600cells/6 ul/well in 1536-well tissue culture treated black solid bottom plates using a Multidrop dispenser. After the assay plates were incubated at a 37 C/5% CO2 incubator for 5 hours, 23 nL of compounds dissolved in DMSO, positive and negative controls was transferred to the assay plate by a pintool work station. The plates were incubated at 37 C for 40 hours. The luminescence intensity were measured at 0h, 8h, 16h, 24h, 32h and 40h time points using ViewLux plate reader during compound treatment.
% is scaled to controls: 0 for no effect and ±100 for the full control effect; potency is read from the fitted curve at half-maximal effect.

| Structure (SMILES) | viability change, negative = cytotoxic | Potency |
| --- | --- | --- |
| C=C(C)CCO | -14.8% | – |
| COC(=O)c1ccc([N+](=O)[O-])cc1 | -14.4% | – |
| S=C1NC=NC2N=CNC12 (stereo not given) | 2.06% | – |
| C1=CCCC1 | -0.293% | – |
| CN(C[C@@H](CC[N+]12CCC(C3CCCCC3)(CC1)CC2)c1ccc(Cl)c(Cl)c1)C(=O)c1cc(C(F)(F)F)cc(C(F)(F)F)c1 | – | 24.5 µM (active) |
| CC1(C)[C@H]2CC[C@]1(C)C(=O)C2 | 1.4% | – |
| COc1c(Br)cc(Br)c(C)c1Br | -16.4% | – |
| Brc1cc(Br)cc(Br)c1 | 0.664% | – |
| ClC(c1ccccc1)(c1ccccc1)c1ccccc1 | -3.92% | – |
| CCNc1nc(NC(C)(C)C)nc(OC)n1 | 2.81% | – |
| CCCCCc1ccc(O)cc1 | -18.5% | – |
| Cn1c(=O)[nH]c2ncn(C)c2c1=O | 2.1% | – |
| CCCCC/C=C\C=C\C(=O)OCC | -20.1% | – |
| CCc1cccc(CC)c1 | 4.65% | – |
| C=C1CC[C@H]2O[C@]2(C)CC[C@@H]2[C@@H]1CC2(C)C | 5.34% | – |
| Cc1ccc(C=O)cc1 | 0.441% [at 35.3 µM] | – |
| CCCCCCCCCCCCCCCCC(C(=O)O)C(O)(CC(=O)O)C(=O)O (stereo not given) | -12.9% [at 35.3 µM] | – |
| O=c1cc[nH]cc1 | -1.46% | – |
| CCSCC | 2.32% | – |
| C=COCCCC | -10.2% | – |

| Structure (SMILES) | viability change, negative = cytotoxic | Potency |
| --- | --- | --- |
| NCc1ccco1 | 1.61% | – |
| CCC(C)(C)c1ccc(CC(C)CN2C[C@@H](C)O[C@@H](C)C2)cc1 (stereo not given in full) | -15.1% [at 35.3 µM] | – |
| O=C1OCc2ccccc21 | -3.25% | – |
| O=C(Cl)c1ccc(Cl)cc1Cl | -24.5% | – |
| Cc1cc(C)c(O)c(C(C)(C)C)c1 | -22.1% | – |
| CCCC(=O)c1cc(O)c(O)cc1O | -9.23% | – |
| CN[C@H]1CC[C@@H](c2ccc(Cl)c(Cl)c2)c2ccc(S(N)(=O)=O)cc21 | – | 49 µM (active) |
| C/C(=N\[Si](C)(C)C)O[Si](C)(C)C | 2.19% | – |
| CCn1c2ccccc2c2ccccc21 | -2.18% | – |
| Cc1ccc2nc(-c3ccc(N)cc3)sc2c1S(=O)(=O)O | 2.47% [at 35.3 µM] | – |
| CC(=O)Nc1ccc(N=Nc2cc(C)ccc2O)cc1 | -14.1% | – |
| Cn1ccnc1 | 7.37% | – |
| SC1CCCCC1 | 0.617% | – |
| CCCCCCCCc1ccc(Nc2ccc(CCCCCCCC)cc2)cc1 | -9.21% [at 35.3 µM] | – |
| c1ccc(-c2nc3ccccc3[nH]2)cc1 | -24.5% | – |
| CCC(=O)OC/C=C(\C)CCC=C(C)C | 2.35% | – |
| COc1cc2ncnc(Nc3cccc(Cl)c3)c2cc1OC | -19.1% [at 15.8 µM] | – |
| O=[N+]([O-])c1ccc(CO)cc1 | -11.7% | – |
| O=C1CCC(=O)N1 | 5.39% | – |
| O=C(Nc1ccccc1)c1cc(Cl)ccc1O | -13.3% | – |
